{"source": "paper PMC7862700", "about": "“An all-to-all approach to the identification of sequence-specific readers for epigenetic DNA modifications on cytosine”", "assay_in_all_cases": "DAPPL (digital affinity profiling via proximity ligation, sequencing); 10 mM Tris-HCl pH 7.5, 50 mM NaCl, 1 mM DTT, 4% glycerol, room temperature, 30 min; GST-TFs on glutathione beads, 16-mer random dsDNA library, 0.1% formaldehyde crosslink after washing; high values mean tight binding", "settings_in_all_cases": "protein: recombinant; tags: N-terminal GST; dsDNA, one strand shown", "key": {"FLI1": {"target": "T1, FLI1 (Homo sapiens, UniProt Q01543 1-452)", "T1 sequence": "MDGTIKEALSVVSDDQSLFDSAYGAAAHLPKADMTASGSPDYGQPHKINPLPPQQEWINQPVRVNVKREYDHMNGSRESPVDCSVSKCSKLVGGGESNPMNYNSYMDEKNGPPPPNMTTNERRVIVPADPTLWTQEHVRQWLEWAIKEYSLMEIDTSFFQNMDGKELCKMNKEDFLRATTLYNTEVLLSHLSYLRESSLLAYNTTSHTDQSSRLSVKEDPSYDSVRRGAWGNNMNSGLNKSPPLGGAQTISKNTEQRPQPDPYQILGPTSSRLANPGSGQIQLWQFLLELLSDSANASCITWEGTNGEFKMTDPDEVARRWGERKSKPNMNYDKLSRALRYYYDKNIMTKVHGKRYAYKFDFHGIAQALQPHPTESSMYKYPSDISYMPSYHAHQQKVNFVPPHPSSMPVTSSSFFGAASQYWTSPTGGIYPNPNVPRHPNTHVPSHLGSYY", "method_in_brief": "(§1)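 Binding signal is defined as a hexamer's read frequency for one factor over its frequency for the tag-only sample. To obtain reads, GST-fused human transcription factors were expressed in yeast, captured on glutathione beads, barcoded with DNA and pooled with that sample. Pools met 200 nmole of a 16-mer random double-stranded DNA library in Tris/NaCl/DTT/glycerol buffer for 30 min at room temperature before washing, 0.1% formaldehyde crosslinking, proximity ligation (BsaI/T4 ligase, 1 h, 37 °C), PCR and Illumina NextSeq500 sequencing.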"}, "ELK1": {"target": "T2, ELK1 (Homo sapiens, UniProt P19419 1-428)", "T2 sequence": "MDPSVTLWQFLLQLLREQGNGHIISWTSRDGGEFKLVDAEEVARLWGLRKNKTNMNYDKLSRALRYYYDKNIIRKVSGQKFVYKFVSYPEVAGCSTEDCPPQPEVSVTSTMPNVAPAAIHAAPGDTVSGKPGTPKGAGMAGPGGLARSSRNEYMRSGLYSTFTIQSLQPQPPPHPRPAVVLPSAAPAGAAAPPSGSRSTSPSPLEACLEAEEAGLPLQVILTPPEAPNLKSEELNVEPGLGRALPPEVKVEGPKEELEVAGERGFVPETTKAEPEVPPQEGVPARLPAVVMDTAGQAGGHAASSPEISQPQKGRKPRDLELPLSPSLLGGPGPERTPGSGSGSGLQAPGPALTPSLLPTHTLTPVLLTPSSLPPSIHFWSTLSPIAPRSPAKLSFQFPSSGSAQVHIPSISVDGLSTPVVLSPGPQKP", "method_in_brief": "as §1"}, "GABPA": {"target": "T3, GABPA (Homo sapiens, UniProt Q06546 1-454)", "T3 sequence": "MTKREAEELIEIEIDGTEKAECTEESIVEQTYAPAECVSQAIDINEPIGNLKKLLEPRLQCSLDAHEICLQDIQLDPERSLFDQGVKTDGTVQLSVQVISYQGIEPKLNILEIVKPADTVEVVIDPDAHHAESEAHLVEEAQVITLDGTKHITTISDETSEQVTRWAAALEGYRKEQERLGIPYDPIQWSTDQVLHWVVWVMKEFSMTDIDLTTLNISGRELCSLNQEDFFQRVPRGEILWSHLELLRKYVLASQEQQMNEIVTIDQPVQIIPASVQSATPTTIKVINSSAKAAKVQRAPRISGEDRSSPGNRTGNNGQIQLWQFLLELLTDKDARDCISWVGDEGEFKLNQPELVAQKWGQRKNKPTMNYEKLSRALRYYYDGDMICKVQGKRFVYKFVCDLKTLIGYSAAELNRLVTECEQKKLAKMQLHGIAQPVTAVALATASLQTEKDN", "method_in_brief": "as §1"}, "ERG": {"target": "T4, ERG (Homo sapiens, UniProt P11308 1-479)", "T4 sequence": "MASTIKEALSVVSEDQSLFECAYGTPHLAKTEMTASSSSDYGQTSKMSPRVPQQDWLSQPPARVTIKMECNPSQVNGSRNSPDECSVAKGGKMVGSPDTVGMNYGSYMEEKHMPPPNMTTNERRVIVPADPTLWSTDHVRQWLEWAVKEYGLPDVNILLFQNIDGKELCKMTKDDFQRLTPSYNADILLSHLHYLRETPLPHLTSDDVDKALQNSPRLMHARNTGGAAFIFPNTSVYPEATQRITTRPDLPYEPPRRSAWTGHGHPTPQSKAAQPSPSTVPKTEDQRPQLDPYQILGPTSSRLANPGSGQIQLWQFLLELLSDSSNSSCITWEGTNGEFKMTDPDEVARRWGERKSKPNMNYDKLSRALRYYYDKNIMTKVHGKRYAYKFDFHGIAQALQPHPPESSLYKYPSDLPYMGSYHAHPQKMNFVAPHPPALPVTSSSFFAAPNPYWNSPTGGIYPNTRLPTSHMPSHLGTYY", "method_in_brief": "as §1"}, "ELF1": {"target": "ELF1 (Homo sapiens, UniProt P32519 1-619)", "sequence (P32519 whole entry)": "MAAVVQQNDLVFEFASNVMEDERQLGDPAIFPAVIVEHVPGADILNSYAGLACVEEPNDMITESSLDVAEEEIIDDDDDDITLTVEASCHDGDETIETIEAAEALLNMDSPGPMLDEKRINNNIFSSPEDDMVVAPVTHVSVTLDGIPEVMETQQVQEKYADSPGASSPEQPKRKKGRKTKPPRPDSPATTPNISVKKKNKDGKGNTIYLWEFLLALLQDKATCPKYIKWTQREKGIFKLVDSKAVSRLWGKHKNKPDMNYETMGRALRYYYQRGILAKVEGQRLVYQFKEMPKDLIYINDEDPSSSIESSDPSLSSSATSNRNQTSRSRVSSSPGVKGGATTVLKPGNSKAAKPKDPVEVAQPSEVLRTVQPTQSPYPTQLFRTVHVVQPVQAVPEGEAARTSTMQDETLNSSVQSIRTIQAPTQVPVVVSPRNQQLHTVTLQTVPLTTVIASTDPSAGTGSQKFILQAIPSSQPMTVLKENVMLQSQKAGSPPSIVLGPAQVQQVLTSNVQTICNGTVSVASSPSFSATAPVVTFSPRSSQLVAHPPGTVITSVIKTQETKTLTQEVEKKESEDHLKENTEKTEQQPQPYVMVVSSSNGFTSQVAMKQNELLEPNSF", "method_in_brief": "as §1"}, "EHF": {"target": "T5, EHF (Homo sapiens, UniProt Q9NZC4 1-300)", "T5 sequence": "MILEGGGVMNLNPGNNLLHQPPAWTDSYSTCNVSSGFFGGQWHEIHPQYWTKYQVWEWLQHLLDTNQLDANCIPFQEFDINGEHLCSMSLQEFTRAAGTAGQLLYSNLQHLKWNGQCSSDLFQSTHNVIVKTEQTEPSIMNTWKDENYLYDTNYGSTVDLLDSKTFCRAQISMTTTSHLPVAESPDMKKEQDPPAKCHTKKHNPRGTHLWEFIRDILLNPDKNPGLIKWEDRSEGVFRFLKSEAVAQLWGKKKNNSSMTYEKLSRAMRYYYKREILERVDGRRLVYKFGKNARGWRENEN", "method_in_brief": "as §1"}, "SPI1": {"target": "SPI1 (Homo sapiens, UniProt P17947 1-270)", "method_in_brief": "as §1"}, "SPIB": {"target": "SPIB (Homo sapiens, UniProt Q01892 1-262)", "sequence (Q01892 whole entry)": "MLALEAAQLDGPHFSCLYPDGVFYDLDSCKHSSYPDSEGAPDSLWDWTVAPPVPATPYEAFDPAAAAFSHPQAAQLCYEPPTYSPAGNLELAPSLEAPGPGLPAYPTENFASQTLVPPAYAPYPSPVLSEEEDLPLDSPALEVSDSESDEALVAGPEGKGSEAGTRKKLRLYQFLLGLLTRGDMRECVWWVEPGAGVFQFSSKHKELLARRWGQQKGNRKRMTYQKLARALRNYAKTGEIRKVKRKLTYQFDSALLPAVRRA", "method_in_brief": "as §1"}, "ELK3": {"target": "T6, ELK3 (Homo sapiens, UniProt P41970 1-407)", "T6 sequence": "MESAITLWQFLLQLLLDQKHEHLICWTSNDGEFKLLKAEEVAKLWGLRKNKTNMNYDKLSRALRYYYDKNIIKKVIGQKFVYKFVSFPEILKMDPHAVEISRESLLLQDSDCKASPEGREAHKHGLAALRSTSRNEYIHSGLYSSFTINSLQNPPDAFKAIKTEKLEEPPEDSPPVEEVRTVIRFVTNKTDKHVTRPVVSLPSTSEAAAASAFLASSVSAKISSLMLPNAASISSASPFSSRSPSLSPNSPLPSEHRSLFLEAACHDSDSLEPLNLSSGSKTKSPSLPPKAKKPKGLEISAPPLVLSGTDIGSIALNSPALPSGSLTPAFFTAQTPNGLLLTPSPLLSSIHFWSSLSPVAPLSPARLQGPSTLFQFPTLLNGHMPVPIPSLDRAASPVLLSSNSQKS", "method_in_brief": "as §1"}}, "data": [{"sequence": "TATTCC", "values": [{"measurement": "binding signal", "setting": "FLI1", "value": "1.65 fold enrichment (6-mer frequency, TF over GST control)"}, {"measurement": "binding signal", "setting": "ELK1", "value": "1.68 fold enrichment (6-mer frequency, TF over GST control)"}, {"measurement": "binding signal", "setting": "GABPA", "value": "1.6 fold enrichment (6-mer frequency, TF over GST control)"}, {"measurement": "binding signal", "setting": "ERG", "value": "1.52 fold enrichment (6-mer frequency, TF over GST control)"}, {"measurement": "binding signal", "setting": "ELF1", "value": "1.59 fold enrichment (6-mer frequency, TF over GST control)"}, {"measurement": "binding signal", "setting": "EHF", "value": "1.58 fold enrichment (6-mer frequency, TF over GST control)"}, {"measurement": "binding signal", "setting": "SPI1", "value": "1.48 fold enrichment (6-mer frequency, TF over GST control)"}, {"measurement": "binding signal", "setting": "SPIB", "value": "1.49 fold enrichment (6-mer frequency, TF over GST control)"}, {"measurement": "binding signal", "setting": "ELK3", "value": "1.56 fold enrichment (6-mer frequency, TF over GST control)"}]}]}
